For 40 compounds, growth inhibition results are on record in PubChem BioAssay (NCI).

Compounds without any hit were thinned out: in the full panel of roughly 79,000, 15% have a hit. Activity calls are given as the source filed them. No stated cut-off is given here; in the data, active means growth inhibition above about 70%; inactive means the rest.

This test can be described thus: NCI Yeast Anticancer Drug Screen. Data for the rad50 strain (AID 155).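 Further: 0% = growth of vehicle-only cultures of the same strain.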 Conditions: S. cerevisiae rad50 strain growth inhibition; at 5.0 µM (retest, dose inferred, filed as 0.5); active compounds read high. The procedure, abridged: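 DNA repair mutant yeast, compound exposure, growth read-out; inhibition is taken relative to vehicle.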
Take `CCOC(=O)CNC(=O)C1C2c3ccccc3C(c3ccccc32)C1C(=O)O` (stereo not given): the growth inhibition is 3% (inactive).
Consider `O=[N+]([O-])c1ccc(NP(=S)(Nc2ccc([N+](=O)[O-])cc2)c2ccccc2)cc1`, for which the growth inhibition was 28% (inactive).
Turning to `O=P(c1ccccc1)(c1ccccc1)c1ccccc1.[Cl][Sn]([c]1ccccc1)([c]1ccccc1)[c]1ccccc1`, the growth inhibition was 99% (active).
Regarding `CC(C)(C)OOC(=O)/C=C\C(=O)OOC(C)(C)C`, the growth inhibition was 1% (inactive).
For the compound `Cc1cc2c(cc1O)C(C)(C)CCC2(C)C`, the growth inhibition is 8% (inactive).
Regarding `N#CC(C#N)=Cc1ccc(Cl)o1`, the growth inhibition is 2% (inactive).
`COc1c(Br)cc(/C=C/[N+](=O)[O-])cc1Br`: the growth inhibition was 98% (active).
For the compound `[O]=[Sb]([OH])([OH])[c]1ccc(NC2OC(CO)C(O)C(O)C2O)cc1` (stereo not given), the growth inhibition is 0% (inactive).
For `NC(=S)C1=C(N)Oc2c(c(=O)oc3ccccc23)C1c1ccc(Br)cc1` (stereo not given), the growth inhibition was -7% (inactive).
Regarding `COS(=O)(=O)c1ccccc1`, the growth inhibition was 8% (inactive).
`O=[N+]([O-])c1cc[n+]([O-])c2ccccc12`: the growth inhibition was 99% (active).
As for `O=C(c1ccccc1)c1c(CC(O)c2cccnc2)n(C(=O)c2ccccc2)c2ccccc12` (stereo not given), the growth inhibition is 6% (inactive).
For `Nc1nc2ncnc(N)c2nc1-c1ccc(N(CCCl)CCCl)cc1`, the growth inhibition is -2% (inactive).
As for `O=C1c2ccccc2CCC1Br` (stereo not given), the figure is -20% (inactive).
Turning to `CC1CCCC[N-]1.CC1CCCC[N-]1.N#C[S-].N#C[S-].[Cd]` (stereo not given), the growth inhibition is 20% (inactive).
On to `CCOP(=O)(OCC)/C(C#N)=C/c1ccc(Br)cc1`, for which the growth inhibition is -14% (inactive).
Take `CN(CCCl)Cc1ccc(OCc2ccccc2)c(OCc2ccccc2)c1`: the growth inhibition was 2% (inactive).
As to `O=C(O)c1cccc2cccc(C(=O)O)c12.[Hg]`, the growth inhibition was 99% (active).
Under `S=c1[nH]c2ccccc2s1.[Pb]` stands -11% (inactive).
For `COc1ccc([As](O[As](c2ccc(OC)cc2)c2ccc(OC)cc2)c2ccc(OC)cc2)cc1`, the growth inhibition is 99% (active).
For the compound `CC1=C/C(=C2/N=C(N(C)C)SS2)C(C)=N1`, the growth inhibition is 11% (inactive).
In the case of `CN1C2CCC1c1c([nH]c3ccccc13)C2` (stereo not given), the growth inhibition was -22% (inactive).
Regarding `C[CH2][Sn]([Br])([CH2]C)[c]1ccccc1CN(C)C`, the growth inhibition is 30% (inactive).
As for `O=C(CCl)Nc1ccc(Cl)cc1`, the growth inhibition is 3% (inactive).
`ClC1CCCCC1[Se](Cl)(Cl)C1CCCCC1Cl` (stereo not given): the growth inhibition is 34% (inactive).
Turning to `Cc1cc(C(C)(C)c2ccc(O)c(C)c2)ccc1O`, the growth inhibition was -2% (inactive).
In the case of `O=[N+]([O-])O.[In]`, the growth inhibition is 9% (inactive).
Under `[pH]1p2[pH]p3p1p3[pH]2.c1cc[c]([Ge]([c]2ccccc2)[c]2ccccc2)cc1.c1cc[c]([Ge]([c]2ccccc2)[c]2ccccc2)cc1.c1cc[c]([Ge]([c]2ccccc2)[c]2ccccc2)cc1` stands 10% (inactive); under `C1=CC2CCC[N-]C2N1.C1=CC2CCC[N-]C2N1.[I][Pt+2][I]` (stereo not given), 4% (inactive); under `O=[N+]([O-])/C=C/c1cccc(F)c1`, 40% (inactive).
Under `O=[N+]([O-])c1ccc(CS(=O)(=O)C(Cl)(Cl)Cl)o1` stands 39% (inactive); under `CC(=O)[O][Hg][c]1ccc(N)[c]([Hg][O]C(C)=O)c1`, 99% (active); under `CNP(=O)(Oc1cc(Cl)c(Cl)cc1Cl)N1CCN(c2ccccc2)CC1` (stereo not given), 12% (inactive).
In the case of `Cc1ccc2c(c1)N(CCN(CCCl)CCCl)c1c(ccc3ccccc13)S2`, the growth inhibition is 0% (inactive).
Under `CC1(C(=O)O)CCCC2(C)c3cc(O)ccc3CCC12` (stereo not given) stands 2% (inactive).
Turning to `C#CC(O)(CC)CC`, the growth inhibition is -4% (inactive).
Under `CC1CC[N-]C(C)C1.CN(C)C=O.[Cl][Pt][Cl]` (stereo not given) stands 33% (inactive); under `CN1CCN(c2ccc3nc(-c4ccc5nc(-c6ccc(N(C)CCCl)cc6)[nH]c5c4)[nH]c3c2)CC1`, 1% (inactive); under `CC(=O)NNc1ccccc1`, 6% (inactive).
In the case of `CC(C)[S-].CC(C)[S-].[Pt+2].c1ccc([PH+](c2ccccc2)c2ccccc2)cc1.c1ccc([PH+](c2ccccc2)c2ccccc2)cc1`, the growth inhibition is 4% (inactive).
